# Some of the results follow. Active and inactive are the calls of the source. Unless noted, no stated cut-off is given here; in the data, active means activity above about 50%; inactive means the rest.
# Test system: not listed separately
# Assay: inhibition of PEG-3 promoter luciferase signal – cell-based, HeLa, luciferase reporter, single concentration, confirmation (AID 602417;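 active means at 20 µM dose, 40% or more inhibition averaged across four replicates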)
# Details: HeLa PEG-Prom luciferase reporter, luminescence, overnight; at 20 µM; stronger effect = higher value
row,Compound,inhibition
1,COc1cc(SC)ccc1C(=O)Nc1nc(C)cs1,83% (active)
2,O=C(/C=C/c1ccc(Cl)c([N+](=O)[O-])c1)c1ccc(O)cc1,98.9% (active)
3,CCC(C)Cn1c(O)cc2nn(-c3nc4ccccc4s3)c(=O)c-2c1C (stereo unspecified),94.5% (active)
4,Cc1ccc(-c2cn3cc(C)ccc3n2)cc1,82% (active)

# Test system: not listed separately
# Assay: HIF-2a driven luciferase blockers, single dose – luminescence, 786-0 RCC cells, confirmation (AID 651580;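 active means mean inhibition across four replicates of at least 40 percent at the single tested concentration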)
# Details: HIF-2a luciferase reporter luminescence, overnight, at 18.8 µM, stronger effect = higher value
row,Compound,inhibition
1,COc1cc(SC)ccc1C(=O)Nc1nc(C)cs1,92.8% (active)
2,O=C(/C=C/c1ccc(Cl)c([N+](=O)[O-])c1)c1ccc(O)cc1,20.2% (inactive)
3,Clc1ccc2nc(-c3ccccc3)nc(C(Cl)Cl)c2c1,-30.4% (inactive)

# Test system: not listed separately
# Assay: HIF-1a luciferase reporter signal reduction – MiaPaCa-2 cells, single concentration, counter-screen for HIF-2a inhibitor project, confirmation (AID 651589;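 active means mean inhibition of the reporter signal across four replicates at the single tested dose of 50% or more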)
# Details: MiaPaCa-2 HIF-1a luciferase reporter, desferoxamine, overnight; at 18.8 µM; stronger effect = higher value
row,Compound,inhibition
1,COc1cc(SC)ccc1C(=O)Nc1nc(C)cs1,96.9% (active)
2,O=C(/C=C/c1ccc(Cl)c([N+](=O)[O-])c1)c1ccc(O)cc1,105% (active)
3,Clc1ccc2nc(-c3ccccc3)nc(C(Cl)Cl)c2c1,104% (active)

# Biological target: PEG-3 (UniProt Q6IN02)
# Sequence (Q6IN02 whole entry, looked up): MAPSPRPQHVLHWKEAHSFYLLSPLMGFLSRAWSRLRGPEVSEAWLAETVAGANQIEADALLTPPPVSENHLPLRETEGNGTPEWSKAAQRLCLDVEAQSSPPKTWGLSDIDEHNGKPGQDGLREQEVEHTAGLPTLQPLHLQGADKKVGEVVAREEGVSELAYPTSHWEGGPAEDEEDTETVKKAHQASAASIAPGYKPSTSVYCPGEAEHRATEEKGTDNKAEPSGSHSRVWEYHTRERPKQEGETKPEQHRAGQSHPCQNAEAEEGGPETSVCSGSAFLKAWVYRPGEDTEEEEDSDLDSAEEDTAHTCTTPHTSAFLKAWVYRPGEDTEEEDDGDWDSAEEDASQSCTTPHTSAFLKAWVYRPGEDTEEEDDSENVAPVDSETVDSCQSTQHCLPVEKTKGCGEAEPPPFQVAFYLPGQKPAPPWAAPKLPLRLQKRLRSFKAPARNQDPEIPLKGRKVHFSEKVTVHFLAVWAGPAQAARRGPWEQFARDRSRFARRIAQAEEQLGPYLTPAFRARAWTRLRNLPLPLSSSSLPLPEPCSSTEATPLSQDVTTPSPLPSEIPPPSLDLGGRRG
# Assay: inhibition of PEG-3 promoter-driven reporter – cell-based, HeLa, luciferase, CREF/GAPDH counter-screen panel, dose response (AID 624167)
# Details: CREF/GAPDH counter-screens; HeLa PEG-Prom luciferase reporter, overnight, run 1, dose range 1, at 100 µM (top of the series) unless noted
row,Compound,inhibition [%]
1,COc1cc(SC)ccc1C(=O)Nc1nc(C)cs1,96.4
2,O=C(/C=C/c1ccc(Cl)c([N+](=O)[O-])c1)c1ccc(O)cc1,102
3,CCC(C)Cn1c(O)cc2nn(-c3nc4ccccc4s3)c(=O)c-2c1C (stereo unspecified),99
4,Cc1ccc(-c2cn3cc(C)ccc3n2)cc1,96.6

# Biological target: PEG-3 (UniProt Q6IN02)
# Assay: as above
# Details: CREF/GAPDH counter-screens; HeLa PEG-Prom luciferase reporter, overnight, run 2, dose range 1, at 100 µM (top of the series) unless noted
row,Compound,inhibition [%]
1,COc1cc(SC)ccc1C(=O)Nc1nc(C)cs1,95.2
2,O=C(/C=C/c1ccc(Cl)c([N+](=O)[O-])c1)c1ccc(O)cc1,99.1
3,CCC(C)Cn1c(O)cc2nn(-c3nc4ccccc4s3)c(=O)c-2c1C (stereo unspecified),101
4,Cc1ccc(-c2cn3cc(C)ccc3n2)cc1,96.4

# Test system: Rat fibroblasts (CREF)
# Assay: as above
# Details: CREF/GAPDH counter-screens; run 1, dose range 1, at 100 µM (top of the series)
row,Compound,inhibition [%]
1,COc1cc(SC)ccc1C(=O)Nc1nc(C)cs1,98.6
2,O=C(/C=C/c1ccc(Cl)c([N+](=O)[O-])c1)c1ccc(O)cc1,99.1
3,CCC(C)Cn1c(O)cc2nn(-c3nc4ccccc4s3)c(=O)c-2c1C (stereo unspecified),72.9
4,Cc1ccc(-c2cn3cc(C)ccc3n2)cc1,98.1

# Test system: Rat fibroblasts (CREF)
# Assay: as above
# Details: CREF/GAPDH counter-screens; run 2, dose range 1, at 100 µM (top of the series)
row,Compound,inhibition [%]
1,COc1cc(SC)ccc1C(=O)Nc1nc(C)cs1,99.8
2,O=C(/C=C/c1ccc(Cl)c([N+](=O)[O-])c1)c1ccc(O)cc1,98.7
3,CCC(C)Cn1c(O)cc2nn(-c3nc4ccccc4s3)c(=O)c-2c1C (stereo unspecified),68.7
4,Cc1ccc(-c2cn3cc(C)ccc3n2)cc1,96.8

# Biological target: Tumor necrosis factor receptor superfamily member 10B (Homo sapiens) (UniProt O14763)
# Sequence (O14763 whole entry, looked up): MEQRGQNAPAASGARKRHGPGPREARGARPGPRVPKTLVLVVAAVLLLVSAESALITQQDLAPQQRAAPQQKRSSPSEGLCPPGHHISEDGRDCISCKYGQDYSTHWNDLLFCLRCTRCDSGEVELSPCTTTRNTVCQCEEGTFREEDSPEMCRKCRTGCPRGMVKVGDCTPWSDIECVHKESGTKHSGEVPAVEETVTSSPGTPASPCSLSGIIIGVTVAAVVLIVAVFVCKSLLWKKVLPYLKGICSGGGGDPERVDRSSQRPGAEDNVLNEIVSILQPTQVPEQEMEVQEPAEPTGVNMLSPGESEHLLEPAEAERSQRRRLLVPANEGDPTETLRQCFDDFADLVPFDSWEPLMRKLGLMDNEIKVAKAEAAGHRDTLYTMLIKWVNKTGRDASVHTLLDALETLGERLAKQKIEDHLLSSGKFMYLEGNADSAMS
# Assay: viability loss of caspase-8 NB7 cells with TRAIL – with/without TRAIL, luminescence panel, confirmation (AID 651596)
# Details: NB7 neuroblastoma + caspase-8, TRAIL sensitization, NB7 Caspase-8, with TRAIL, mean of runs, at 10 µM, stronger effect = higher value
row,Compound,activity [%]
1,COc1cc(SC)ccc1C(=O)Nc1nc(C)cs1,98.2
2,COc1ccc(-c2nc(-c3ccccc3)no2)c(OC)c1,82.3
3,O=c1oc(/C=C/c2ccccc2)nc2ccccc12,76.2
4,CC(=O)c1sc(NC(=O)c2ccc(C)cc2)nc1C,68.5
5,Cn1c(=NC(=O)c2cnccn2)sc2ccccc21,57.3
6,COc1cccc(/C=C/c2ccc3ccccc3n2)c1OC(C)=O,67.2
7,Cc1ccc(-c2cc(C(=O)N/N=C/C=C/c3ccco3)c3ccccc3n2)cc1C,59.7
8,O=C(Nc1ccc(NC(=O)c2cccs2)cn1)c1ccco1,63.1
9,Cc1nc2cc(NC(=O)Nc3cccc(F)c3)ccc2n1C,72.3
10,COc1ccc(-c2cn3ccc(C)cc3n2)cc1,82.7

# Source: PubChem BioAssay
